Assay results published in article PMC4336329 (PLoS ONE, 2015).
In all, about 310,000 compounds went through this assay and about 14,000 (4.5%) showed an effect of 50% or more. Effects have a minus sign here. Only a selection was taken, and strong results are over-represented in it overall.
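Also: peak tail current of the secondary pulse compared with the same well before compound.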

These compounds were tested against human ether-à-go-go-related gene (hERG) potassium channel (human, UniProt Q12809) (assay: primary screen, population patch clamp on CHO cells stably expressing hERG; higher = less effect of the substance).
human ether-à-go-go-related gene (hERG) potassium channel, sequence (Q12809 whole entry, looked up): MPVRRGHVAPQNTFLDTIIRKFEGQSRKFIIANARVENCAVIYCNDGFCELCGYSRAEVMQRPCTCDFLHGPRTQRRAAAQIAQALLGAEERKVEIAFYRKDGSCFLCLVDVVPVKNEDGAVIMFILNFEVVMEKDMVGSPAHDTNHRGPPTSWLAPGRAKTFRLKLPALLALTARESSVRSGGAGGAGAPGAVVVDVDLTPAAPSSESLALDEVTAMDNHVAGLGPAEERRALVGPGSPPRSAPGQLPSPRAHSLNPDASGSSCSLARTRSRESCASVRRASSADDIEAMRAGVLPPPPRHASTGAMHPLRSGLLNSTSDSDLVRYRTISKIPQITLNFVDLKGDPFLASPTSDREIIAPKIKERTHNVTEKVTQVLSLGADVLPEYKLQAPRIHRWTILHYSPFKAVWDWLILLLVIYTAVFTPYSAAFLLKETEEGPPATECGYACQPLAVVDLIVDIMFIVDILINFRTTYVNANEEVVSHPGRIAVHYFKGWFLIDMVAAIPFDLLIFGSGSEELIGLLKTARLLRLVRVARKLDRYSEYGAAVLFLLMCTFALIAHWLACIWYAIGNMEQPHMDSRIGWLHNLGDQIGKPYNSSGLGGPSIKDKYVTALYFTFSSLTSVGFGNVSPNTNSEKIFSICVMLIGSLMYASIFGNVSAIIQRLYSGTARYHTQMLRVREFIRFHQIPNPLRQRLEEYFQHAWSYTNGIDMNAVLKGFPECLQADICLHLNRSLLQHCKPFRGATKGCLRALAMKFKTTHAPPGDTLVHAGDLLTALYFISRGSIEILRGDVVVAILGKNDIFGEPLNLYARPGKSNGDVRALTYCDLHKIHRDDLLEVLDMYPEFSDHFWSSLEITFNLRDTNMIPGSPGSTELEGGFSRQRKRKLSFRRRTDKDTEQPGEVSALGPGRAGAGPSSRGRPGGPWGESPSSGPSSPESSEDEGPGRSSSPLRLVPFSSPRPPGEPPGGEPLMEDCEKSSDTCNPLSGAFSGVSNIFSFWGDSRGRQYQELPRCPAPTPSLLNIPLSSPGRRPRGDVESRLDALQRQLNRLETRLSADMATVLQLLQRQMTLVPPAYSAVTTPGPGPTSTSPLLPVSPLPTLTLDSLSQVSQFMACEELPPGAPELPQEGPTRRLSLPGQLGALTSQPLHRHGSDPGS
For CCCc1c(C)c2cc(C)ccc2[nH]c1=O, the “hERG current change (%, negative = inhibition) at 10uM” value was -25.3%. With O=S(=O)(c1ccccc1)N1CCN(C(=S)Nc2ccc(F)cc2)CC1 the “hERG current change (%, negative = inhibition) at 10uM” value was -3.33%. In the case of COc1ccc(C(=O)NC2CCN(C(=S)Nc3ccccc3)CC2)cc1, the “hERG current change (%, negative = inhibition) at 10uM” value is reported as 12.7%. With CCOC(=O)c1c(NC(=O)CC2Nc3ccccc3NC2=O)sc(C)c1C (stereo not drawn) the “hERG current change (%, negative = inhibition) at 10uM” value was 10.6%. With CCOC(=O)C1=C(c2ccc(O)cc2)NC(=O)NC1C (stereo not drawn) the “hERG current change (%, negative = inhibition) at 10uM” value was 9.47%. With O=C(COc1ccc(NC(=O)c2ccccc2[N+](=O)[O-])cc1)c1ccc(F)cc1 the “hERG current change (%, negative = inhibition) at 10uM” value was 2.93%. N=c1c(C(=O)NC2CCCC2)cc2c(=O)n3ccccc3nc2n1CC1CCCO1 (stereo not drawn) was tested, and the “hERG current change (%, negative = inhibition) at 10uM” value was -83.7%. With COc1ccc(CCN(C)CC(O)COC(c2ccc(F)cc2)c2ccc(F)cc2)cc1OC (stereo not drawn) the “hERG current change (%, negative = inhibition) at 10uM” value was -79.2%. In the case of CCCCN(C(=O)c1ccc([N+](=O)[O-])s1)c1c(N)n(CC(C)C)c(=O)[nH]c1=O, the “hERG current change (%, negative = inhibition) at 10uM” value is reported as 5.29%. CCS(=O)(=O)NCc1csc(-c2ccccc2)n1 was tested, and the “hERG current change (%, negative = inhibition) at 10uM” value was 18%. In the case of Cc1ccc(-n2c(N)cc(=O)nc2SCC(=O)N2CCN(c3ccccc3)CC2)cc1, the “hERG current change (%, negative = inhibition) at 10uM” value is reported as -0.877%. For CCCn1ncc(CN2CCC(n3nccc3NC(=O)c3ccccc3Cl)CC2)c1C, the “hERG current change (%, negative = inhibition) at 10uM” value was -75.8%. With CC(C)(C)OC(=O)NCCCC[C@H](NC(=O)c1[nH]cnc1C(=O)Nc1ccccc1)C(=O)OC(C)(C)C the “hERG current change (%, negative = inhibition) at 10uM” value was 15.6%. With O=C(Nc1ccc2c(c1)OCO2)N1CCN(c2ccccc2Cl)CC1 the “hERG current change (%, negative = inhibition) at 10uM” value was -32.3%. For CCN(Cc1nc(-c2cccc(Cl)c2)no1)CC1CCCO1 (stereo not drawn), the “hERG current change (%, negative = inhibition) at 10uM” value was 1.7%. In the case of Cl.O=C(CCN1CCCCCC1)Nc1ccccc1F, the “hERG current change (%, negative = inhibition) at 10uM” value is reported as -4.4%. In the case of Cc1ccc2c(CN3CC(C)CC(C)C3)cc(=O)oc2c1 (stereo not drawn), the “hERG current change (%, negative = inhibition) at 10uM” value is reported as -2.89%. O=C(c1ccc(OC2CCN(C/C=C/c3ccc(F)cc3)CC2)cc1)N1CCCC1 was tested, and the “hERG current change (%, negative = inhibition) at 10uM” value was -75.5%. For Cc1sc(NC(=O)c2cc(-c3ccc(Cl)cc3)nc3ccccc23)c(C(N)=O)c1C, the “hERG current change (%, negative = inhibition) at 10uM” value was 5.31%. In the case of O=C(c1ccc([N+](=O)[O-])cc1)N1CCN(c2cccc3[nH]ccc23)CC1, the “hERG current change (%, negative = inhibition) at 10uM” value is reported as -72.7%. In the case of C=CCn1c(COc2ccc(OC)cc2)nnc1SC(C)C(=O)NC1CC1 (stereo not drawn), the “hERG current change (%, negative = inhibition) at 10uM” value is reported as -11.6%. In the case of O=C(CN1CCN(C(=O)C2CCCO2)CC1)Nc1ccc(Br)cc1 (stereo not drawn), the “hERG current change (%, negative = inhibition) at 10uM” value is reported as -70%. In the case of Cc1ccc(C(c2sc3nc(C)nn3c2O)N2CCN(c3ccccc3)CC2)cc1 (stereo not drawn), the “hERG current change (%, negative = inhibition) at 10uM” value is reported as -5.32%. In the case of OCCC1CN(Cc2ccc(Oc3ncccn3)cc2)CCN1CCc1ccccc1 (stereo not drawn), the “hERG current change (%, negative = inhibition) at 10uM” value is reported as -55.2%. With COc1ccc(-n2nc(C(=O)NCC(=O)NC3CCCCCC3)c3ccccc3c2=O)c(OC)c1 the “hERG current change (%, negative = inhibition) at 10uM” value was 11.1%. With O=C(Nc1cc(Cl)ccc1-n1cncn1)c1cc(S(=O)(=O)N2CCOCC2)ccc1F the “hERG current change (%, negative = inhibition) at 10uM” value was -34.7%. O=C1CC(C(=O)N2CCc3ccccc32)CN1c1ccc(F)cc1 (stereo not drawn) was tested, and the “hERG current change (%, negative = inhibition) at 10uM” value was -55.3%. With O=C(NCc1ccccc1)c1c(O)c2ccccc2[nH]c1=O the “hERG current change (%, negative = inhibition) at 10uM” value was 15.4%. CC(=O)N1CCN(CC(=O)Nc2sccc2C#N)CC1 was tested, and the “hERG current change (%, negative = inhibition) at 10uM” value was 17.8%. COC(=O)c1ccc(CN2CCCC(CO)(Cc3ccccc3F)C2)cc1 (stereo not drawn) was tested, and the “hERG current change (%, negative = inhibition) at 10uM” value was -32.7%. In the case of O=C(NCc1ccc(Cl)cc1)C1CCC(CNc2c(N3CCOCC3)c(=O)c2=O)CC1 (stereo not drawn), the “hERG current change (%, negative = inhibition) at 10uM” value is reported as 14.9%. With COc1ccccc1Nc1nc(NCc2ccco2)c2ccccc2n1.Cl the “hERG current change (%, negative = inhibition) at 10uM” value was -20.3%. For COc1ccc2cc(CN(CCc3ccccc3)Cc3nnnn3CC3CCCO3)c(=O)[nH]c2c1 (stereo not drawn), the “hERG current change (%, negative = inhibition) at 10uM” value was -31.3%. For O=c1cc(CCl)nc2sc3ccccc3n12, the “hERG current change (%, negative = inhibition) at 10uM” value was 8.04%. CN1CCN(c2ccc(NC(=O)c3ccc([N+](=O)[O-])o3)cc2Cl)CC1 was tested, and the “hERG current change (%, negative = inhibition) at 10uM” value was -57.3%. With CC(=O)N1CCN(c2ccc(NC(=O)c3ccc(F)cc3)cc2)CC1 the “hERG current change (%, negative = inhibition) at 10uM” value was -57.7%. With CCc1ccc2oc(-c3ccc(NC(C)=O)cc3)nc2c1 the “hERG current change (%, negative = inhibition) at 10uM” value was 10.7%. For O=C(NC(Nc1nc2ccc([N+](=O)[O-])cc2s1)(C(F)(F)F)C(F)(F)F)c1ccccc1Cl, the “hERG current change (%, negative = inhibition) at 10uM” value was -23.1%. CN1CCN(C(=O)c2cnn(-c3ccccc3)c2NC(=O)c2ccc([N+](=O)[O-])cc2)CC1 was tested, and the “hERG current change (%, negative = inhibition) at 10uM” value was -51.6%. For COc1ccccc1N1C(=O)c2ccc(C(=O)Nc3ccc(F)cc3)cc2C1=O, the “hERG current change (%, negative = inhibition) at 10uM” value was 1.07%. For COc1ccc(-c2csc3nc(-c4ccccc4OC)oc(=O)c23)cc1, the “hERG current change (%, negative = inhibition) at 10uM” value was 19.1%. In the case of CCNc1nc(C(=O)O)nc(N2CCOCC2)n1, the “hERG current change (%, negative = inhibition) at 10uM” value is reported as 10.7%. With CC(C)NC(=S)N1CCC(Cc2ccccc2)CC1 the “hERG current change (%, negative = inhibition) at 10uM” value was -2.26%. For CC(C)(C)OC(=O)N1CCC[C@H]1C(=O)Nc1ccc(Br)cc1, the “hERG current change (%, negative = inhibition) at 10uM” value was 13.5%. In the case of COc1cccc(CC(Cc2nc3ccccc3[nH]2)c2nc3ccccc3[nH]2)c1 (stereo not drawn), the “hERG current change (%, negative = inhibition) at 10uM” value is reported as -33%. In the case of CCN1C(=O)c2cccc3c(NC(=O)c4ccccc4)ccc1c23, the “hERG current change (%, negative = inhibition) at 10uM” value is reported as 9.37%. For COc1ccc(/C=C2\CCc3ccccc3C2=O)cc1Cn1cccn1, the “hERG current change (%, negative = inhibition) at 10uM” value was 2.14%. O=C1CSC(c2cn(-c3ccccc3)nc2-c2cc3ccccc3oc2=O)N1Cc1ccccc1 (stereo not drawn) was tested, and the “hERG current change (%, negative = inhibition) at 10uM” value was 5.85%. For COc1cc(CCCN2C(=S)NC[C@@H]2CC2CCCCC2)cc(OC)c1OC, the “hERG current change (%, negative = inhibition) at 10uM” value was -1.89%. In the case of Cc1ccc(S(=O)(=O)Nc2c(C)nc3nc(C)[nH]n3c2=O)c(C)c1, the “hERG current change (%, negative = inhibition) at 10uM” value is reported as 10.3%. With CC(C)Cn1c(N)c(C(=O)COC(=O)c2c(O)c(Cl)cc(Cl)c2Cl)c(=O)n(C)c1=O the “hERG current change (%, negative = inhibition) at 10uM” value was -79.8%. For COc1cc(OC)cc(C(=O)NCC2CCCN(Cc3ccc(SC)cc3)C2)c1 (stereo not drawn), the “hERG current change (%, negative = inhibition) at 10uM” value was -72.3%. For CC(CCc1ccccc1)NC(=O)CCC1CCCC1 (stereo not drawn), the “hERG current change (%, negative = inhibition) at 10uM” value was -24.5%. With CCOC(=O)C1(Cc2ccc(OC)cc2)CCN(C(=O)CCn2cccn2)CC1 the “hERG current change (%, negative = inhibition) at 10uM” value was -7.25%. In the case of COc1ccc(-c2nc(NC(C)=O)sc2-c2ccccc2)cc1, the “hERG current change (%, negative = inhibition) at 10uM” value is reported as 34.7%. With COc1ccc(CCNC(=O)c2cc(-c3ccccn3)nc3c(Cl)cccc23)cc1OC the “hERG current change (%, negative = inhibition) at 10uM” value was 10.5%. With O=c1ccc(-c2ccc(S(=O)(=O)NCC3CCN(Cc4cccc(F)c4)CC3)s2)n[nH]1 the “hERG current change (%, negative = inhibition) at 10uM” value was -8.55%. For CCN1CCN(c2nc(NCCO)c3ccccc3n2)CC1.Cl, the “hERG current change (%, negative = inhibition) at 10uM” value was -16.7%. CN1CCN(C(c2cccs2)c2nnnn2Cc2ccc(F)cc2)CC1.Cl (stereo not drawn) was tested, and the “hERG current change (%, negative = inhibition) at 10uM” value was -13.1%. With Cc1cccc(NC(=O)CN(C)S(=O)(=O)c2ccc3c(c2)n(C)c(=O)c(=O)n3C)c1C the “hERG current change (%, negative = inhibition) at 10uM” value was -7.72%.
